Bioassay records (PubChem BioAssay)
INS promoter inh: TRM-6 insulin promoter activity inhibition | inhibition, % at 2 µM | AID 1273 | TRM-6 cells (human fetal islet line), insulin promoter-eGFP reporter, imaging; reporter expression induced with tamoxifen | 0.9% of 130,000 active;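 active = inhibition above the mean plus 3 SD, with well images judged a real hit on visual review, cut at about 60% in these data, passing the limit was not always enough; inconclusive = inhibition over the cutoff but images rejected on review; inactive = inhibition not above the cutoff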
Insulin prom up: MIN6 insulin promoter up-regulation; MIN6 insulin promoter-GFP reporter, high-content imaging; hits give high values; z-score at 5 µM; AID 1625; 0.3% of 190,000 active;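 active = z-score above 3 at 5 µM with at least 500 cells counted in the well; inconclusive = wells under 500 cells, flagged as cytotoxic or low count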
Autophagy HCS: alters autophagy in cells. MEF GFP-LC3 puncta imaging; test concentration mostly 10 µM. calls only at 10 µM (by protocol). 0.98% of 190,000 active. AID 463193;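 active = percentage of spot-positive cells more than 3 SD above its plate mean, without a fluorescence outlier flag or 80% toxicity; inconclusive = no clear call, values can overlap the other calls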;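 also: spot-positive cell cutoff set from DMSO-treated cells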
WT yeast gro inh: growth inhibition of WT yeast, mitochondrial fusion screen; AID 1362; inhibition, % at 10 µM; 2.1% of 190,000 active; mitochondrial fusion phenotypic screen, WT strain; in the data active = inhibition above about 58%; tested in S. cerevisiae
Lmaj promast: inhibitors of Leishmania major promastigote growth. Leishmania major promastigotes, resazurin fluorescence viability. inhibition, % at 10 µM. 9% of 200,000 active; in the data active = inhibition above about 50%;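 also: promastigotes grown with compound for 44 hours at 28 °C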
* = called active by the depositor; i = inactive; ? = inconclusive; · = not tested or not shown; + = active, no number. A selection: hits, their analogues and other compounds. The true share with any hit is near 11%.

SMILES | INS promoter inh | Insulin prom up | Autophagy HCS | WT yeast gro inh | Lmaj promast
COc1ccc(NC(=O)CCNS(=O)(=O)c2ccc3c(c2)c(=O)n(C)c(=O)n3C)c(OC)c1 | -11.1 | 0.14 | i | -7.1 | 6.0
C=CCc1cccc2cc(C(=O)N3CCN(c4ccccn4)CC3)c(=O)oc12 | -36.4 | -0.47 | i | -1.4 | -7.4
O=c1c2c3c(sc2n(CCN2CCCCC2)c(=O)n1Cc1ccco1)CCCCC3 | -11.1 | -0.91 | i | 8.3 | 99.2*
CCOC(=O)c1cnc2ccc(C(=O)OC)cc2c1NCc1ccco1 | -450.0 | -0.91 | i | 4.4 | 4.2
CC1CCCN(CC(=O)Nc2ccc(S(=O)(=O)N3CCCCC3)cc2)C1 (stereo unspecified) | -169.0 | · | i | 1.2 | 91.6*
CCCCNC(=O)Cn1nc([N+](=O)[O-])c([N+](=O)[O-])c1C | 41.7 | -0.59 | i | -10.6 | 79.2*
O=c1oc2ccccc2c(O)c1Cc1cc(Cl)c2cccnc2c1O | · | 0.33 | · | · | ·
COc1ccc(-n2ncc(Cl)c(Cl)c2=O)cc1 | · | -3.95 | i | -7.0 | 81.7*
COC(=O)c1sccc1NC(=S)N1CCC(C(N)=O)CC1 | · | 1.02 | i | -8.2 | -1.5
Cc1cc(C)c2cc(CN(CCCN(C)C)C(=S)NCc3ccccc3)c(=O)[nH]c2c1 | -61.1 | · | i | 7.6 | 100.0*
Fc1ccc(NC(=S)N2CCc3ccccc3C2)c(F)c1 | 11.6 | -0.02 | i | 20.2 | 10.9
Cc1cc(=O)[nH]c(-n2ncc(C#N)c2N)n1 | · | -1.69 | i | -6.1 | 3.4
Nc1cc(=O)[nH]c(SCc2nnnn2-c2ccc(Cl)cc2)n1 | · | 0.2 | i | -8.0 | -6.1
CNC(=S)N1CCC(NC(=O)C(Cc2ccccc2)NC(C)=O)CC1 (stereo unspecified) | · | 0.09 | i | -1.2 | -1.3
S=C(NCc1cccc(Cl)c1)NC1CCCCC1 | -35.7 | -0.82 | i | 65.8* | 22.5
O=C(Nc1cccs1)Nc1ccc(Br)cc1F | 70.4* | 0.91 | i | 10.6 | 32.6
COC(=O)C(=Cc1ccccc1[N+](=O)[O-])C(=O)OC | · | -0.59 | · | · | ·
CN(c1ccccc1C(=O)Nc1cccc(Cl)c1Cl)S(C)(=O)=O | -79.3 | -0.18 | i | -8.5 | -1.9
CC(=O)NCCC(=O)Nc1sc2c(c1-c1nc3ccccc3[nH]1)CCCC2 | -39.5 | -1 | i | 24.0 | 98.0*
C/C(=N\NC(N)=S)C1C2C3CC4C5CC(C42)C1C53 (stereo unspecified) | 28.6 | -0.37 | i | 66.2* | 100.2*
OCC(O)C(O)C(O)C(O)c1nc2ccccc2[nH]1 (stereo unspecified) | · | 0.53 | i | -8.8 | 6.4
COc1ccccc1/C=C/C(=O)c1ccc(Cl)cc1 | · | 2.29 | i | 22.0 | 85.9*
COc1ccccc1NC(=O)CN(c1ccc(C23CC4CC(CC(C4)C2)C3)cc1)S(C)(=O)=O | · | -0.65 | i | 52.5 | 79.3*
Cc1ccc(Cn2c(O)c(N=NC(=S)Nc3ccccc3F)c3ccccc32)cc1 | · | -1.46 | i | 5.9 | 96.6*
COc1ccc(C(=O)Nc2ccc(N3CCCCC3)cc2)cc1Br | 0.0 | 0.14 | i | -1.9 | 51.9*
SMILES | INS promoter inh | Insulin prom up | Autophagy HCS | WT yeast gro inh | Lmaj promast
O=C1CCCC2=C1C(c1ccsc1)CC(=O)N2c1ccccc1F (stereo unspecified) | 20.0 | -0.07 | i | 0.1 | -5.2
O=S(=O)(Cc1ccccc1Cl)NCc1ccccc1 | 0.0 | · | i | 1.2 | -2.6
Cc1cc2nc3c(nc2cc1C)C(O)=C3O | · | 0.42 | · | · | ·
CCOC(=O)C1=NN(c2ccc(OC)cc2)C(c2ccccc2)CC1=O (stereo unspecified) | -327.8 | · | i | 2.8 | 60.6*
c1csc(C2Nc3ccccc3-c3nc4ccccc4n32)c1 (stereo unspecified) | 40.0 | -0.01 | i | 28.4 | 25.6
O=C(COc1ccc(Br)cc1)Nc1ccncc1 | 49.3 | -0.3 | i | 17.2 | 0.2
Cc1cc(Cl)ccc1OCC(=O)N1CC(C)CC(C)C1 (stereo unspecified) | -88.6 | · | i | -5.4 | 3.0
Cc1ccc(C2=NN(C(=O)CCl)C(c3cccs3)C2)o1 (stereo unspecified) | · | -2.73 | i | -25.8 | 90.3*
O=C(CC(c1cccs1)S(=O)(=O)c1ccccc1)c1ccc(F)cc1 (stereo unspecified) | · | -0.22 | i | -2.2 | 11.3
COc1ccccc1N1CCN(C(=O)C(Sc2ccccc2)c2ccccc2)CC1 (stereo unspecified) | 4.3 | 0.16 | i | 29.6 | 81.5*
CCCCNC(=S)Nc1cc([N+](=O)[O-])ccc1C | -13.8 | 0.16 | i | 18.2 | 74.2*
